# Compound activity: PubChem BioAssay, National Center for Advancing Translational Sciences (NCATS)
# Only some compounds are listed: those with a hit (about 19% of all), similar ones and a draw of the others.
# DT40 TDP1 CPT: growth inhibition of DT40 Tdp1-/-;hTDP1 cells with camptothecin (screen for TDP1 inhibitors) | hit rate 12% among 420,000 | AID 686979 | Potency, µM (highest dose often 46.2 µM), for the others: at the highest dose activity change, negative = growth inhibition, most hits filed as inhibitors | chicken DT40 Tdp1-/-;hTDP1 cells + 20 nM CPT, ATP luminescence, 48 h; note: potency is the fitted concentration of half-maximal effect; nearly all actives have a fitted effect of over 55% in size
#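 Chicken DT40 Tdp1-/- cells complemented with human TDP1, 400 cells/well, exposed to compounds plus 20 nM camptothecin for at least 48 h at 37 C; viability read as ATP content by CellTiter-Glo luminescence.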
# HT1080 IDH1KD tx: HT-1080 IDH1 knockdown cell toxicity (counter line); HT-1080 IDH1 knockdown viability, ATP luminescence, 48 h; Potency, µM (top dose mostly 46.1 µM), without a hit: at the highest dose activity, negative = toxicity, actives largely listed as cytotoxic; hit rate 2% among 360,000; AID 686971;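 note: potency is the fitted concentration of half-maximal effect; 0% = DMSO wells and -100% = cell-free medium wells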
#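 % activity derives from luminescence (CellTiter-Glo), normalised to DMSO and no-cell wells. HT-1080-IDH1KD cells, 750/well, had 48 h compound exposure at 37 °C.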
# HT1080-NT tox: kills 2HG-producing HT-1080-NT fibrosarcoma cells | AID 686970 | HT-1080-NT fibrosarcoma viability, CellTiter-Glo ATP luminescence, 48 h | hit rate 1.6% among 360,000 | Potency, µM (series often up to 46.1 µM), for the others: at the top dose activity, negative = less viability, actives largely listed as cytotoxic;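 note: NT is the 2HG producing partner of a matched IDH1 knockdown line; potency is the fitted concentration of half-maximal effect; 0% = DMSO-treated cells and -100% = media-only wells without cells; nearly all actives have a fitted effect of over 55% in size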
#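 Luminescent CellTiter-Glo readout after 48 hours of compound exposure at 37 degrees C defined viability of HT-1080-NT cells. Activity was normalized to DMSO wells and cell-free media wells; concentration-response curves were fitted and assigned curve classes.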
# TDP1 cell noCPT: qHTS for Inhibitors of human tyrosyl-DNA phosphodiesterase 1 (TDP1): qHTS in cells in absence of CPT. DT40 Tdp1-/- hTDP1 cells, no CPT, ATP luminescence, 48 h. Potency, µM (highest dose often 46.2 µM), for the others: at the top dose activity change, negative = growth inhibition, usual class: inhibitors. hit rate 15% among 420,000. AID 686978, 2013; note: potency is the fitted concentration of half-maximal effect; nearly all actives have a fitted effect of over 55% in size
#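 DT40 Tdp1-/-;hTDP1 cells, no CPT (DMSO vehicle only), 400 cells/well; compounds pin-transferred; ≥48 hr, 37 °C; CellTiter-Glo 30 min RT dark, luminescence read.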
# IL-1B inflam inh: inhibitors of inflammasome signaling (IL-1 beta secretion) | activity change, % at 57.5 µM | THP-1 LPS/ATP IL-1B secretion, AlphaLISA, 16 h; stronger effect = lower value | hit rate 4.7% among 360,000; in the data active = activity change below about -50%; inconclusive = mostly about -30% to -49%
#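 Secreted IL-1B measured by AlphaLISA bead assay after 16 h compound exposure of THP-1 cells; compounds (final up to 57.5 uM) added 1 h before LPS (250 ng/mL) and ATP (1.25 mM) stimulation; lower signal means less secretion.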
# Active calls of the source: *; i = inactive; ? = inconclusive; · = no result shown; [ ] = remark or other dose. Unless noted, calls come from the whole dose curve; as a rule, active = well fitted curve in the direction sought with a large enough effect; inconclusive = small, poorly fitted or top-dose-only effect, or another doubt; inactive = no such curve, though single readings can be large; an effect the other way counts as inactive or inconclusive. Unless noted, % is set by controls: 0 for no effect and ±100 for the full control effect.
SMILES,DT40 TDP1 CPT,HT1080 IDH1KD tx,HT1080-NT tox,TDP1 cell noCPT,IL-1B inflam inh
COc1ccc(-n2ncc(C(=O)NCCN3CCOCC3)c2C2CCN(C(=O)OC(C)(C)C)CC2)cc1,-12.0%,·,·,-18.5%,·
COc1ccc(Br)cc1Cn1nnc(C(=O)Nc2cccc(SC)c2)c1N,16.4µM*,·,·,23.1µM*,·
O=C(c1ccoc1)N1CCN(c2cc(-c3cccc(F)c3)nc3cc(-c4cccc(Cl)c4)nn23)CC1,7.31µM*,-1.8%,-5.1%,4.61µM*,24.8
CC(=O)Nc1ccc(N2CCN(Cc3ccccc3)CC2)cc1,7.0%,7.4%,1.4%,1.9%,-9.0
CN(Cc1ccc(Cl)cc1Cl)C(=O)c1cc(=O)c2ccccc2o1,?,-15.8%,-8.3%,23.1µM*,-12.5
Cc1nnc(NC(=O)c2cccc(S(=O)(=O)N(C)c3cccc(Cl)c3)c2)s1,3.5%,2.8%,1.8%,-3.1%,6.3
CCOC(=O)c1[nH]c2ccc(OCC)cc2c1NC(=O)CN1CCN(c2ccccn2)CC1,?,-7.2%,-3.2%,16.4µM*,-12.3
Cc1cc(CNC(=O)COc2ccc(F)cc2)c2ccccc2n1,?,-2.0%,-6.1%,20.6µM*,24.8
O=[N+]([O-])c1c(NCc2ccccc2)cc(N2CCc3ccccc3C2)c2nonc12,?,-6.8%,-2.8%,20.6µM*,-5.3
Cn1cnc([N+](=O)[O-])c1NC(C)(C)C,-1.0%,10.1%,20.7%,-6.3%,13.7
COCc1ccc(CN2CCc3c([nH]c4ccccc34)C2C(C)(C)C)o1 (configuration not stated),?,-10.4%,?,?,-52.6*
COC(=O)c1sc(NC(=O)c2ccc(Cn3cc(Cl)cn3)o2)c(C#N)c1C,16.4µM*,-3.0%,-8.6%,?,16.1
CCOc1ccc2nc(N(CCCN(C)C)C(=O)c3ccc(S(=O)(=O)N4CCc5ccccc5C4)cc3)sc2c1,?,?,?,?,-13.6
O=C(CN1CCN(S(=O)(=O)c2ccccc2F)CC1)Nc1ccccc1C(=O)c1ccccc1,?,-4.2%,?,29.1µM*,-16.9
CC(C)(C)C(=O)NC1(C(F)(F)F)C(=O)Nc2c1c(=O)[nH]c(=O)n2-c1ccccc1 (configuration not stated),9.1%,·,·,3.5%,·
CC1CCCC(C)N1C(=O)CSc1nnc(-c2c[nH]c3ccccc23)o1 (configuration not stated),?,-1.9%,-2.0%,16.4µM*,-16.0
Nc1cc(=O)[nH]c(SCc2nnnn2-c2ccc(Cl)cc2)n1,-6.4%,12.1%,6.0%,8.3%,16.1
CCC(=O)Oc1c(C(=O)CC)cc2c(C)cc(=O)oc2c1C,?,-6.5%,-4.8%,?,-64.6*
O=C(Nc1ccc(N2CCN(C(=O)c3ccccc3)CC2)cc1)c1ccc([N+](=O)[O-])o1,2.06µM*,?,7.31µM*,1.84µM*,-95.5*
CCOc1ccc(Cn2c(CNS(=O)(=O)c3ccc([N+](=O)[O-])cc3)nc3cccnc32)cc1,-14.7%,·,·,-19.4%,·
Cc1cc(C)n(CC(=O)N/N=C/c2ccc([N+](=O)[O-])s2)n1,23.1µM*,?,?,?,?
CC(C)CNS(=O)(=O)c1ccc(S(=O)(=O)N2CCN(CCC#N)CC2)cc1,-7.7%,-3.1%,2.0%,-17.5%,-13.9
O=C(NCc1ccco1)c1ccc([N+](=O)[O-])o1,?,?,?,?,-61.4*
Cn1c(=O)oc2cc(S(=O)(=O)N3CCCC(C(=O)Nc4nccs4)C3)ccc21 (configuration not stated),?,-7.4%,1.7%,20.6µM*,2.8
CCc1ccccc1N(CC)C(=O)CCc1nc(-c2ccc(C)cc2)no1,23.1µM*,-13.8%,-10.2%,23.1µM*,?
SMILES,DT40 TDP1 CPT,HT1080 IDH1KD tx,HT1080-NT tox,TDP1 cell noCPT,IL-1B inflam inh
CN(C)Cc1c(O)ccc2occ(C(=O)c3ccc(F)cc3)c12,?,-10.9%,?,-29.9%,-53.8*
COc1cccc(Cn2c(=O)c(C)nc3cnc(Nc4ccccc4)nc32)c1,4.8%,·,·,?,·
CCCC(=O)NC(c1ccco1)c1c(O)ccc2ccccc12 (configuration not stated),?,?,-21.2%,?,9.6
Cc1ccc([N+](=O)[O-])c(C(=O)N/N=C/c2cccs2)c1,?,-17.1%,-15.5%,?,-16.2
C[C@@H]1CCCCO[C@@H](CN(C)Cc2ccc3c(c2)OCO3)[C@@H](C)CN([C@H](C)CO)C(=O)c2cc(N(C)C)ccc2O1,-2.7%,0.1%,1.6%,-7.7%,-25.3
Cc1ccc(S(=O)(=O)Nc2ccccc2/C=N/c2nc3ccccc3n2C)cc1,?,20.6µM*,?,?,-9.1
CCCc1nn2c(=O)cc(COC(=O)c3cccc(NC(=O)CCc4ccccc4)c3)nc2s1,-20.2%,·,·,-26.6%,·
Cc1cc(C)c(S(=O)(=O)Cc2ccccc2)c(OC(C)C)n1,-27.8%,-3.1%,3.1%,-11.7%,11.6
O=C(Nc1ccc(Nc2ccncc2)cc1)c1ccc([N+](=O)[O-])cc1,20.6µM*,-1.9%,?,14.6µM*,-97.5*
Cc1ccc(C(=O)NCC(=O)OCC(=O)c2ccc3c(c2)NC(=O)CO3)cc1,11.5%,2.2%,-8.4%,-2.6%,34.1
C#CCn1c(S(=O)(=O)Cc2ccc(OC)cc2)nc(-c2ccccc2)c1-c1ccccc1,?,?,-26.8%,?,-23.0
CN(C)CCCNC(=O)C[C@H]1C[C@H](C(=O)N2CCOCC2)[C@@]2(CCC3CCCC3)c3[nH]c4cc(-c5ccco5)ccc4c3CCN2C1=O,23.1µM*,?,?,?,0.0
CCOc1ccc(NC(=O)CSc2nc3ccccc3c(=O)n2CCCC(=O)N2CCCC2)cc1,?,2.4%,6.0%,-28.5%,20.6
COc1ncnc2c1ncn2CCCN1CCN(Cc2cccc3ccccc23)CC1,?,-7.1%,0.4%,23.1µM*,-4.5
CCOC(=O)c1nnc2cc(-c3ccccc3)nn2c1C,-23.7%,7.0%[9.24 µM],0.9%,?,8.1
CCOc1ccc(N2C(=O)N(Cc3ccc(C)cc3C)c3ccccc3S2(=O)=O)cc1,?,·,·,16.4µM*,·
O=C(CCC(F)(F)F)N1CCCC(N2CCN(c3cccc(Cl)c3)CC2)C1 (configuration not stated),-22.6%,-0.7%,-2.2%,?,-8.1
CCCc1nn2c(=O)cc(CSCC(=O)Nc3ccc(C)cc3)nc2s1,-2.4%,9.6%,0.5%,13.6%,-3.7
CCCCCOc1ccc(NC(=O)C(=O)NCC2CCCN2CC)cc1 (configuration not stated),16.4µM*,0.0%,-13.4%,?,-7.2
COc1cc(/C=C/C(=O)OCC(=O)Nc2ccc3c(c2)OCO3)ccc1O,?,-0.1%,3.5%,-25.9%,5.7
